# PubChem BioAssay AID1159580 (chemical genetic matrix, 2015)
# In all, about 5,500 compounds went through this assay and about 2,000 (36%) were called active. Roughly 18% stayed inconclusive and do not appear here. Some of the results follow. Unmarked numbers belong to inactive results. Cut-off read from the data, not from the text of the source: active = normalized growth mostly below about 0.91 (no sharp cut-off); inconclusive = no clear call, values can overlap the other calls; inactive = mostly above about 0.92.
# Assay: chemical genetic growth profiling, strain panel (AID 1159580);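 note: tested at 20 µM; growth read once vehicle control cultures reached saturation at 30 °C; 1 = growth at the plate median or of vehicle wells; lower values mean less growth of the strain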
# Settings: S. cerevisiae deletion strains, growth OD
# [1] = locus YAL013W, strain DEP1, hits give low values
# [2] = locus YAL040C, strain CLN3, hits give low values
# [3] = locus YDR150W, strain NUM1, hits give low values
# [4] = locus YDR363W, strain ESC2, hits give low values
# [5] = locus YER002W, strain NOP16, hits give low values
# [6] = locus YGR078C, strain PAC10, hits give low values
# [7] = locus YJR075W, strain HOC1, hits give low values
# [8] = locus YNL175C, strain NOP13, hits give low values
# [9] = locus YNL197C, strain WHI3, hits give low values
# [10] = locus YNL224C, strain SQS1, hits give low values
# [11] = locus YNL322C, strain KRE1, hits give low values
# [12] = locus YOR083W, strain WHI5 (second series), hits give low values
# [13] = locus YPL055C, strain LGE1, hits give low values
# [14] = locus YPL241C, strain CIN2, hits give low values
# [15] = locus YCL061C, strain MRC1 (second series), hits give low values
# [16] = locus YNL153C, strain GIM3, hits give low values
# [17] = locus YMR307W, strain GAS1, hits give low values
# [18] = locus YNL128W, strain TEP1, hits give low values
compound,measurement,setting,value
S=C(S)N1CCCC1,normalized growth,[1],0.676 (active)
same,normalized growth,[2],1
same,normalized growth,[3],0.634 (active)
same,normalized growth,[4],0.804 (active)
same,normalized growth,[5],0.992
same,normalized growth,[6],0.977
same,normalized growth,[7],0.52 (active)
same,normalized growth,[8],0.98
same,normalized growth,[9],0.409 (active)
same,normalized growth,[10],0.966
same,normalized growth,[11],0.916
same,normalized growth,[12],0.175 (active)
same,normalized growth,[13],0.454 (active)
same,normalized growth,[14],0.943 (active)
Fc1ccc(Nc2nc(-c3ccc(F)c(F)c3)cs2)c(F)c1,normalized growth,"locus YAR019C, strain CDC15, hits give low values",0.14 (active)
same,normalized growth,"locus YBL105C, strain PKC1, hits give low values",0.104 (active)
same,normalized growth,"locus YBR135W, strain CKS1, hits give low values",0.0961 (active)
same,normalized growth,"locus YBR136W, strain MEC1, hits give low values",0.0962 (active)
same,normalized growth,"locus YBR160W, strain CDC28, hits give low values",0.12 (active)
same,normalized growth,"locus YDL017W, strain CDC7, hits give low values",0.128 (active)
same,normalized growth,"locus YDL028C, strain MPS1, hits give low values",0.104 (active)
same,normalized growth,"locus YDL101C, strain DUN1, hits give low values",0.282 (active)
same,normalized growth,"locus YDL108W, strain KIN28, hits give low values",0.132 (active)
same,normalized growth,"locus YDL132W, strain cdc53, hits give low values",0.0939 (active)
same,normalized growth,"locus YDL214C, strain PRR2, hits give low values",0.182 (active)
same,normalized growth,"locus YDR052C, strain DBF4, hits give low values",0.181 (active)
same,normalized growth,"locus YDR054C, strain cdc34, hits give low values",0.094 (active)
same,normalized growth,"locus YDR226W, strain ADK1, hits give low values",0.107 (active)
same,normalized growth,"locus YDR477W, strain SNF1, hits give low values",0.102 (active)
same,normalized growth,"locus YER123W, strain YCK3, hits give low values",0.173 (active)
same,normalized growth,"locus YER133W, strain GLC7, hits give low values",0.17 (active)
same,normalized growth,"locus YFL009W, strain cdc4, hits give low values",0.0952 (active)
same,normalized growth,"locus YFL029C, strain CAK1, hits give low values",0.0895 (active)
same,normalized growth,"locus YFR003C, strain YPI1, hits give low values",0.105 (active)
same,normalized growth,"locus YFR019W, strain FAB1, hits give low values",0.102 (active)
same,normalized growth,"locus YFR028C, strain CDC14, hits give low values",0.0972 (active)
same,normalized growth,"locus YGR040W, strain KSS1, hits give low values",0.102 (active)
same,normalized growth,"locus YGR052W, strain FMP48, hits give low values",0.144 (active)
same,normalized growth,"locus YGR092W, strain DBF2, hits give low values",0.11 (active)
same,normalized growth,"locus YHR030C, strain SLT2, hits give low values",0.141 (active)
same,normalized growth,"locus YHR079C, strain IRE1, hits give low values",0.158 (active)
same,normalized growth,"locus YHR082C, strain KSP1, hits give low values",0.155 (active)
same,normalized growth,"locus YHR205W, strain SCH9, hits give low values",0.000718 (active)
same,normalized growth,"locus YIL147C, strain SLN1, hits give low values",0.133 (active)
same,normalized growth,"locus YJL095W, strain BCK1, hits give low values",0.133 (active)
same,normalized growth,"locus YJL128C, strain PBS2, hits give low values",0.0972 (active)
same,normalized growth,"locus YJL157C, strain FAR1, hits give low values",0.199 (active)
same,normalized growth,"locus YJR016C, strain ILV3, hits give low values",0.0878 (active)
same,normalized growth,"locus YJR066W, strain TOR1 (second series), hits give low values",0.0987 (active)
same,normalized growth,"locus YJR066W, strain TOR1, hits give low values",0.111 (active)
same,normalized growth,"locus YKL048C, strain ELM1, hits give low values",0.145 (active)
same,normalized growth,"locus YKL067W, strain YNK1, hits give low values",0.182 (active)
same,normalized growth,"locus YKL101W, strain HSL1, hits give low values",0.132 (active)
same,normalized growth,"locus YKL193C, strain SDS22, hits give low values",0.0966 (active)
same,normalized growth,"locus YKL203C, strain TOR2, hits give low values",0.104 (active)
same,normalized growth,"locus YLR113W, strain HOG1, hits give low values",0.189 (active)
same,normalized growth,"locus YLR133W, strain CKI1, hits give low values",0.0955 (active)
same,normalized growth,"locus YLR403W, strain SFP1, hits give low values",0.0012 (active)
same,normalized growth,"locus YML070W, strain DAK1, hits give low values",0.113 (active)
same,normalized growth,"locus YMR001C, strain CDC5, hits give low values",0.0929 (active)
same,normalized growth,"locus YMR205C, strain PFK2 (second series), hits give low values",0.0941 (active)
same,normalized growth,"locus YMR277W, strain FCP1, hits give low values",0.0934 (active)
same,normalized growth,"locus YNL006W, strain LST8, hits give low values",0.106 (active)
same,normalized growth,"locus YNL020C, strain ARK1, hits give low values",0.107 (active)
same,normalized growth,"locus YNL161W, strain CBK1, hits give low values",0.475 (active)
same,normalized growth,"locus YNL183C, strain NPR1, hits give low values",0.155 (active)
same,normalized growth,"locus YNL207W, strain RIO2, hits give low values",0.114 (active)
same,normalized growth,"locus YNL222W, strain SSU72, hits give low values",0.101 (active)
same,normalized growth,"locus YNL307C, strain MCK1 (second series), hits give low values",0.117 (active)
same,normalized growth,"locus YOL078W, strain AVO1, hits give low values",0.092 (active)
same,normalized growth,"locus YOL136C, strain PFK27, hits give low values",0.197 (active)
same,normalized growth,"locus YOR061W, strain CKA2, hits give low values",0.102 (active)
same,normalized growth,"locus YOR119C, strain RIO1, hits give low values",0.107 (active)
same,normalized growth,"locus YOR231W, strain MKK1, hits give low values",0.169 (active)
same,normalized growth,"locus YOR329C, strain SCD5, hits give low values",0.117 (active)
same,normalized growth,"locus YPL031C, strain PHO85, hits give low values",0.114 (active)
same,normalized growth,"locus YPL153C, strain RAD53, hits give low values",0.116 (active)
same,normalized growth,"locus YPL204W, strain HRR25, hits give low values",0.104 (active)
same,normalized growth,"locus YPL209C, strain IPL1, hits give low values",0.0912 (active)
same,normalized growth,"locus YPL256C, strain CLN2, hits give low values",0.179 (active)
same,normalized growth,"locus YPR025C, strain CCL1, hits give low values",0.0957 (active)
same,normalized growth,"locus YPR106W, strain ISR1, hits give low values",0.099 (active)
same,normalized growth,"locus YPR111W, strain DBF20, hits give low values",0.101 (active)
same,normalized growth,"strain NNK1, hits give low values",0.114 (active)
same,normalized growth,"strain TSCII, hits give low values",0.106 (active)
N[C@@H](CCCC(=O)O)C(=O)O,normalized growth,[1],1.01
same,normalized growth,[2],1.08
same,normalized growth,[15],1.01
same,normalized growth,[4],1.02
same,normalized growth,[5],0.981
same,normalized growth,[6],1.01
same,normalized growth,[7],1.01
same,normalized growth,"locus YMR263W, strain SAP30, hits give low values",1
same,normalized growth,[16],1.02
same,normalized growth,[8],1
same,normalized growth,[9],1.03
same,normalized growth,[10],0.988
same,normalized growth,[11],1.02
same,normalized growth,[12],0.993
same,normalized growth,[13],0.988
C[N+](C)(C)CC#CCN1CCCC1=O,normalized growth,[2],0.99
same,normalized growth,[15],0.996
same,normalized growth,[3],1.01
same,normalized growth,[4],1
same,normalized growth,[5],0.985
same,normalized growth,[6],0.991
same,normalized growth,[17],1.01
same,normalized growth,[16],0.994
same,normalized growth,[8],0.996
same,normalized growth,[9],0.996
same,normalized growth,[10],0.996
same,normalized growth,[11],1
same,normalized growth,[12],1.01
O=C(OC1CCN(CCCl)CC1)C(c1ccccc1)c1ccccc1,normalized growth,[2],0.993
same,normalized growth,[15],0.988
same,normalized growth,[3],0.986
same,normalized growth,[4],0.986
same,normalized growth,[5],1
same,normalized growth,[6],0.994
same,normalized growth,[7],0.995
same,normalized growth,[18],0.997
same,normalized growth,[16],0.969
same,normalized growth,[8],1.01
same,normalized growth,[9],1.03
same,normalized growth,[10],0.99
same,normalized growth,[12],0.996
same,normalized growth,[14],0.99
O=c1[nH]c2ccccc2n1CCCN1CCN(C(c2ccccc2)c2ccccc2)CC1,normalized growth,[2],1.02
same,normalized growth,[15],1
same,normalized growth,[3],1.01
same,normalized growth,[4],1.01
same,normalized growth,[5],1.07
same,normalized growth,[6],1.02
same,normalized growth,[7],1
same,normalized growth,[17],1.03
same,normalized growth,[18],1.19 [resistant] (active)
same,normalized growth,[8],1.04
same,normalized growth,[9],1.04
same,normalized growth,[10],1.04
same,normalized growth,[11],1.01
same,normalized growth,[12],0.92
same,normalized growth,[13],1.02
same,normalized growth,[14],1
